An excerpt weighted towards active compounds, which were near 4.3% of everything screened.
GRIN3A LBD mod – NR3A (human) ligand-binding domain modulation; NR3A LBD differential scanning fluorimetry, Tm shift; 0% = protein alone, 100% = glycine-bound protein; Tm shift relative to glycine control, % at 25 µM; 340,000 tested, 2.5% active; AID 1259313;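 active = melting temperature shift of at least 10% of the positive control shift, at one fixed dose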
ADAM10 inh – inhibitors of human ADAM10. 370,000 tested, 0.62% active. O14672. AID 720582. inhibition, % at 7 µM. recombinant ADAM10, EDANS/DABCYL FRET peptide cleavage, 3 h;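 active = inhibition above a per-campaign cutoff equal to the mean of compounds falling between control-based bounds plus 3 SD, cut at about 20% in these data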;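 note: 0% = DMSO wells while the 100% control is not disclosed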
FAS TE block – inhibitors of human fatty acid synthase thioesterase domain; inhibition, % at 15 µM; AID 602261; recombinant FAS-TE, OMFH fluorogenic substrate, fluorescence endpoint; P49327; 360,000 tested, 0.67% active;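 active = compounds whose normalised, plate-corrected inhibition of enzyme fluorescence in the single-dose primary screen is 50% or more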;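 note: 0% = DMSO with enzyme and 100% = substrate without enzyme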
sPLA2-III inh – Inhibits HGIII-sPLA2 liposome hydrolysis, primary screen | AID 743126 | 370,000 tested, 0.56% active | QFRET BODIPY PC-A2 liposome hydrolysis, fluorescence | inhibition, % at 12.2 µM;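 active = inhibition above mean plus 3 SD of compounds lying within the high and low control bounds, cut at about 19% in these data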;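 note: 0% = median of test compound wells and 100% = no enzyme DMSO wells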
ADAM17 inh – inhibits human ADAM17. P78536. 370,000 tested, 0.83% active. inhibition, % at 6.95 µM. recombinant ADAM17, EDANS/DABCYL FRET peptide cleavage. AID 720648;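 active = inhibition above the mean of compounds lying between control limits plus 3 SD, set per campaign, cut at about 8.5% in these data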;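 note: 0% = DMSO-only wells as the low control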
ADAM10 confirm – confirmation of inhibitors of human ADAM10. inhibition, % at 6.95 µM. shares compounds with ADAM10 inh. 2,100 tested, 1% active. ADAM10 QFRET peptide cleavage, EDANS fluorescence. AID 743208;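 active = inhibition above about 20% chosen separately for each screening run, limit read from the data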;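 note: 0% = DMSO wells and 100% = marimastat wells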
ADAM17 ctr – ADAM17 inhibition, counter-screen for ADAM10 exosite hits | shares compounds with ADAM10 inh | ADAM17 QFRET peptide cleavage, EDANS fluorescence | inhibition, % at 6.95 µM | 2,100 tested, 0.5% active | AID 743214;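 active = mean triplicate inhibition above the solvent-only control wells' mean plus 3 SD, cut at about 12% in these data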;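 note: 0% = DMSO wells and 100% = marimastat wells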
ADAM10 ctr – ADAM10 inhibition, counter-screen for ADAM17 exosite hits; AID 743256; recombinant ADAM10, EDANS/DABCYL FRET peptide cleavage, 3 h; 2,900 tested, 47% active; inhibition, % at 6.95 µM; shares compounds with ADAM17 inh;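 active = mean inhibition over the triplicate runs exceeds the activity threshold set in the earlier primary screen, cut at about 20% in these data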;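 note: 0% = DMSO wells and 100% = marimastat wells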
ADAM17 confirm – human ADAM17 inhibition, confirmation. shares compounds with ADAM17 inh. recombinant ADAM17, EDANS/DABCYL QFRET peptide cleavage. inhibition, % at 6.95 µM. 2,900 tested, 65% active. AID 743257;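 active = mean inhibition across replicates above the hit cutoff set in the primary screen, cut at about 8.5% in these data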;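 note: 0% = DMSO wells and 100% = marimastat wells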
Numbers without * were called inactive; . = no result given.

SMILES	GRIN3A LBD mod	ADAM10 inh	FAS TE block	sPLA2-III inh	ADAM17 inh	ADAM10 confirm	ADAM17 ctr	ADAM10 ctr	ADAM17 confirm
Nc1cc(Cl)ccc1Oc1ccc2ccccc2c1	-13	29*	29	4	17*	9	3	12	12*
O=C(CSc1nnc(COc2ccccc2)n1-c1ccccc1)Nc1ccc(S(=O)(=O)Nc2nccs2)cc1	.	14	.	-59	4	.	.	.	.
CNC(=S)NCCc1ccccc1	1	-4	-7	15	2	.	.	.	.
CCOC(=O)c1sc(NC(=S)NC(=O)c2ccc(OC)cc2)nc1C	0	-3	1	3	-2	.	.	.	.
O=C(Nc1ccc(N2CCCC2)c(S(=O)(=O)Nc2cccc(C(F)(F)F)c2)c1)c1cccs1	30*	28*	32	-9	15*	15	5	42*	24*
CCOC(=O)c1c(NC(=O)C2C3C=CC(C3)C2C(=O)O)sc2c1CC(C)CC2 (configuration not stated)	-1	-22	0	-14	-11	.	.	.	.
Cc1cccc(NS(=O)(=O)c2ccc(C3CCCCC3)cc2)c1	0	32*	28	-37	16*	10	4	24*	15*
COc1ccc(/C=C/C(=O)O/N=C(\N)c2ccccn2)cc1OC	0	-166	-4	4	-40	.	.	.	.
COC(=O)c1cc(NC(=O)CN(c2cccc(OC)c2)S(=O)(=O)c2ccccc2)ccc1Cl	-7	24*	42	-46	12*	6	4	34*	17*
C[C@@H]1CN([C@@H](C)CO)C(=O)c2cc(NC(=O)Nc3ccc(F)cc3)ccc2O[C@@H]1CN(C)Cc1ccc(Oc2ccccc2)cc1	12*	24*	22	-24	11*	19	7	48*	23*
COc1ccc(NC(=S)Nc2cc(-c3ccccc3)[nH]n2)cc1Cl	34*	32*	26	14	19*	12	3	36*	22*
Cc1cc(SCC(=O)c2ccc3c(c2)OCO3)nc2ccccc12	-1	8	28	-31	5	.	.	.	.
O=C(COCC(=O)Nc1cccc(C(F)(F)F)c1)Nc1cccc(C(F)(F)F)c1	10	35*	41	-7	15*	0	0	42*	17*
C[C@H](CO)N1C[C@H](C)[C@@H](CN(C)S(=O)(=O)c2ccccc2)Oc2ccc(NC(=O)Nc3ccc(C(F)(F)F)cc3)cc2C1=O	23*	33*	12	-48	8.8*	9	2	40*	24*
S=C(Nc1ccc(Nc2ccccc2)cc1)NC1CCCCCC1	9	30*	34	1	10*	17	4	28*	17*
Cc1ccc(NC(=O)CSc2ccccc2NC(=O)c2ccccc2)cc1Cl	1	4	-6	1	0	.	.	.	.
COc1ccc(C(CCN2CCOCC2)c2c(O)cc(OC)cc2OC)cc1 (configuration not stated)	1	-5	-5	-5	-4	.	.	.	.
CC[C@@]12C(=O)N(c3cccc(C)c3)C(=O)N1[C@H](c1ccc(OC)cc1)[C@@H]1C(=O)N(C(C)(C)C)C(=O)[C@@H]12	-2	.	4	.	.	.	.	.	.
COc1ccc(-c2cn[nH]c2N)cc1OC	0	-2	-12	9	-4	.	.	.	.
CC(=O)[C@@H]1[C@@H]2C(=O)N(c3ccc(F)c(Cl)c3)C(=O)[C@@H]2C2c3ccccc3C=CN21 (some centres not stated)	.	-11	.	-8	-3	.	.	.	.
Cc1ccc(N(CC(=O)O)S(=O)(=O)c2cccc3nonc23)cc1	0	-4	-4	4	-5	.	.	.	.
Cc1ccc(C(=O)N(C)[C@H]2C[C@H]3c4[nH]c5c(-c6ccccc6)cccc5c4CCN3C(=O)[C@H]2[C@H](C)O)cc1	.	-195	.	-3	-52	.	.	.	.
C#CCN(Cc1ccco1)C(=O)c1nnc2c3ccccc3n(S(=O)(=O)c3ccc(C)cc3)c2n1	.	-42	.	-3	-8	.	.	.	.
C=CC[C@@H](CC(=O)N(CCO)Cc1ccccc1)C(=O)N[C@H](COC(=O)[C@@H](CC=C)Cc1ccc(F)cc1)Cc1c[nH]c2ccccc12	3	39*	19	-99	14*	10	4	46*	25*
COC(C(=O)Nc1ccc(S(=O)(=O)Nc2cccc3ccccc23)cc1)c1ccccc1 (configuration not stated)	3	21*	43	-48	8	5	2	.	.
SMILES	GRIN3A LBD mod	ADAM10 inh	FAS TE block	sPLA2-III inh	ADAM17 inh	ADAM10 confirm	ADAM17 ctr	ADAM10 ctr	ADAM17 confirm
CN(C)S(=O)(=O)c1cccc(NC(=O)COC(=O)c2cn(-c3ccccc3)nc2-c2ccccc2)c1	14*	29*	27	-33	11*	8	3	31*	19*
Nc1nc(Nc2ccccc2)nc(NCc2ccco2)c1[N+](=O)[O-]	-8	22*	24	-14	9.7*	2	1	36*	19*
Cc1cccc(CCNC(=O)c2ccc(Sc3ccccc3Cl)c([N+](=O)[O-])c2)c1	.	0	.	-1	1	.	.	.	.
CCO[C@H]1OC(C(=O)Nc2ccccc2)=C[C@@H](c2ccc(C(F)(F)F)cc2)[C@@H]1CCCO	1	27*	27	-1	15*	4	1	30*	18*
C=CCNC(=O)CN(C(=O)Cc1ccc(Cl)nc1)c1cccc(Br)c1	.	-3	.	-1	-2	.	.	.	.
O=C(COC(=O)c1ccccc1C(=O)OCC(=O)NCCc1c[nH]c2ccccc12)NCCc1c[nH]c2ccccc12	4	25*	9	-70	9.1*	7	2	28*	11*
Cc1ccc(NS(=O)(=O)c2ccc(NC(=O)C(C)Sc3ccc(Cl)cc3)cc2)c(C)c1 (configuration not stated)	13*	27*	36	-36	8	9	4	.	.
O=C1CCCC2=C1C1(CCCC1)N=C(Nc1nc3cc(Br)ccc3o1)N2	.	-5	.	-4	-5	.	.	.	.
CC(=O)N1CCN(C(=O)c2ccc(NS(=O)(=O)c3cc(C)ccc3C)cc2)CC1	-3	-7	-4	5	2	.	.	.	.
O=C(CN1C(=O)NC(Cc2c[nH]c3ccccc23)C1=O)Nc1cccc(S(=O)(=O)N2CCCCCC2)c1 (configuration not stated)	16*	21*	4	-123	11*	4	1	28*	17*
CC(C)c1ccc(C(=O)Nc2cc(Cl)ccc2C(=O)O)cc1	.	12	.	-26	3	.	.	.	.

Source: PubChem
